Data as given in the supplement of paper PMC11001985.
A number with no mark means an inactive call.

Sequence of UniProt P11142 (P11142 whole entry, looked up): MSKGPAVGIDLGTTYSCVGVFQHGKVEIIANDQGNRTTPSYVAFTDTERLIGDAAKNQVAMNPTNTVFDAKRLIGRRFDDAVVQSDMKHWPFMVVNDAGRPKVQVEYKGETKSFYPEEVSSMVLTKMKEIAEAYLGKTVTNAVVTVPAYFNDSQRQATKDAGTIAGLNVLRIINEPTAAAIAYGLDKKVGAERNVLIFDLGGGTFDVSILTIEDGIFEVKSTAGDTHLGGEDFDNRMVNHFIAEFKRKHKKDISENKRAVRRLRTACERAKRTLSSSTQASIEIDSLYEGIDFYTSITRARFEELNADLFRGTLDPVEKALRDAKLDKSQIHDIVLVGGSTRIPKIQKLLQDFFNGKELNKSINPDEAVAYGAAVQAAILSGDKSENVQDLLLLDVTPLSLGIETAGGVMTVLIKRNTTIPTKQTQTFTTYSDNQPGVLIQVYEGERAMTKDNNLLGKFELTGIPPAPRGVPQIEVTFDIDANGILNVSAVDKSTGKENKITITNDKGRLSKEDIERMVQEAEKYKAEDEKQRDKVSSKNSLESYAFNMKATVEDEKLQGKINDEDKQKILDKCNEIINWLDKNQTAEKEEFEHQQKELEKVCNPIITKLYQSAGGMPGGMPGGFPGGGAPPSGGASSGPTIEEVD
Sequence of UniProt Q00610 (Q00610 whole entry): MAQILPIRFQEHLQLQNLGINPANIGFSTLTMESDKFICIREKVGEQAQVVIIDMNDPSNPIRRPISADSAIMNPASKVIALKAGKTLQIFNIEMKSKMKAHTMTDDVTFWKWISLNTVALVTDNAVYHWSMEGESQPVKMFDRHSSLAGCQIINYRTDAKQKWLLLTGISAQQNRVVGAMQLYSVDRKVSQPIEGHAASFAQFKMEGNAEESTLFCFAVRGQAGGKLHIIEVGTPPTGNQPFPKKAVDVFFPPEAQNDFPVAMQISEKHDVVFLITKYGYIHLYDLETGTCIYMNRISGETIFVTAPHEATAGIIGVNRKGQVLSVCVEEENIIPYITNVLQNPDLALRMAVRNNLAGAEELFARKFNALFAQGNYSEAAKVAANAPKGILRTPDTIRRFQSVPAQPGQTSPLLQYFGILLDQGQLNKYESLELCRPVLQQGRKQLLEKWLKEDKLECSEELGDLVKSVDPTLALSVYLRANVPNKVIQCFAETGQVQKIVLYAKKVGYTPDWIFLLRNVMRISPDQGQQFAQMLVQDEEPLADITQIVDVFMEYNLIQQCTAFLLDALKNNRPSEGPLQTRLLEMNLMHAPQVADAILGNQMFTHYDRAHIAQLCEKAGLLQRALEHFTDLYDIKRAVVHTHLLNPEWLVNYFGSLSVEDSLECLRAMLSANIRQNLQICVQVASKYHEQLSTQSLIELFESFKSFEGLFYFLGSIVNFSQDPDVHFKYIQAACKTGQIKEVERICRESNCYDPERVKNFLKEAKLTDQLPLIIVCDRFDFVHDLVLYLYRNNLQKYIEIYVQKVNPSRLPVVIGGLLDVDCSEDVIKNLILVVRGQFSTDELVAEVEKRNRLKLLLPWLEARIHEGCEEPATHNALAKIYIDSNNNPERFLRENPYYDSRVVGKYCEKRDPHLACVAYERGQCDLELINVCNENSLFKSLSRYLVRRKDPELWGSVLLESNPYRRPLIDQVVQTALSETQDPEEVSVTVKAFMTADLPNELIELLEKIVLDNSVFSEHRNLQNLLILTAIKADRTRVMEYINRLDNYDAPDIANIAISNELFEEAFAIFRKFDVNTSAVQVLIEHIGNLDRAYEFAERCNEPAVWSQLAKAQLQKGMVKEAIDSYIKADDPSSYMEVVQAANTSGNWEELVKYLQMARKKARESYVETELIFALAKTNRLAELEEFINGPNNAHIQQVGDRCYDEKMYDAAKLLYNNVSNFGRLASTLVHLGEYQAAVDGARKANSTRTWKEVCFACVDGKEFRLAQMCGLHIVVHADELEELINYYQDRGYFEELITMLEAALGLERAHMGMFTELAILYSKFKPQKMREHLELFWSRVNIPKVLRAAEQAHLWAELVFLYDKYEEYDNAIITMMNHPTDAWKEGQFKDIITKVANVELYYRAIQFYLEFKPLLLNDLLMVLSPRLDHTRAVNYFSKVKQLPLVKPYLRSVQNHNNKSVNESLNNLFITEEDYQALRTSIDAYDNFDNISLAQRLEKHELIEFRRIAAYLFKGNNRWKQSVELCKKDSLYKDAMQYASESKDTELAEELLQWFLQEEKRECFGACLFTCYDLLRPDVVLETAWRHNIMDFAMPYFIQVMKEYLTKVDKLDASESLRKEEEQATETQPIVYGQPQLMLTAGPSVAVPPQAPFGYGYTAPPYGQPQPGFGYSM
Sequence of UniProt Q6YHK3 (Q6YHK3 whole entry): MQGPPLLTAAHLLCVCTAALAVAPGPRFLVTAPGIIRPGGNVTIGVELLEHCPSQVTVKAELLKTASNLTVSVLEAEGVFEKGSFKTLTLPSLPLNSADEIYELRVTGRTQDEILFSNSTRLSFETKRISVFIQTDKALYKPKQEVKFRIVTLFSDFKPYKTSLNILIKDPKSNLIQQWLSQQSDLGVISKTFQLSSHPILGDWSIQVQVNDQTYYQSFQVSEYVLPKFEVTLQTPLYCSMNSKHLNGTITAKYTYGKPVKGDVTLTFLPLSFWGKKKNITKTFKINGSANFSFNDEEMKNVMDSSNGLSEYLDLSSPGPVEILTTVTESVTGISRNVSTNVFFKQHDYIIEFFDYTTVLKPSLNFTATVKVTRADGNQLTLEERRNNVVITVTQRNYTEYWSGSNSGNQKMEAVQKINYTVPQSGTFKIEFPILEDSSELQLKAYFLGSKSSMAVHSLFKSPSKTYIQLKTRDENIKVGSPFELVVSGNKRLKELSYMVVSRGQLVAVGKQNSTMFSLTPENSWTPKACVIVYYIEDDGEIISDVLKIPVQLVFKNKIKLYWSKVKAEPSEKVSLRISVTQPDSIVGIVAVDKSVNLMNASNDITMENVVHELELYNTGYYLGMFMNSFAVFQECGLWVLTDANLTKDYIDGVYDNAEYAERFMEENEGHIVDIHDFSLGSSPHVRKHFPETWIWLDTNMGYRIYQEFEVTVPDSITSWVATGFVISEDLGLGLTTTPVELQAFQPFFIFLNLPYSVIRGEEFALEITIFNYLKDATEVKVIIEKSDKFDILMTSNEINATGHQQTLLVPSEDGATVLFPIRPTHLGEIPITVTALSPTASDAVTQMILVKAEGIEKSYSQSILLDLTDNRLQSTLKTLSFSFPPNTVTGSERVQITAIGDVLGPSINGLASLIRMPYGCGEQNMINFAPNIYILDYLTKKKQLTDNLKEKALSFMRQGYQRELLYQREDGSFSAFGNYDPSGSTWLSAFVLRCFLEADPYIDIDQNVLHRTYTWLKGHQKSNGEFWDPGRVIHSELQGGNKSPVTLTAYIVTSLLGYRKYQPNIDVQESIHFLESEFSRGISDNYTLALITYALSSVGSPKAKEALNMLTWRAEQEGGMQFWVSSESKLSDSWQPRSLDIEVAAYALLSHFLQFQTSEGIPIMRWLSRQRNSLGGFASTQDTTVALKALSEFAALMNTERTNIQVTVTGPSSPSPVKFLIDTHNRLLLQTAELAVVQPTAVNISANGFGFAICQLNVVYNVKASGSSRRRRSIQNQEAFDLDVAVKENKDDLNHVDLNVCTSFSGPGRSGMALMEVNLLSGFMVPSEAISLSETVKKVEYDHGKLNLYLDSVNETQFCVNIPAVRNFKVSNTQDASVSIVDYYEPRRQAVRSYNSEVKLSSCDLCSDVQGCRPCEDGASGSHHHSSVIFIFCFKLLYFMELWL
Sequence of UniProt Q9H910 (Q9H910 whole entry): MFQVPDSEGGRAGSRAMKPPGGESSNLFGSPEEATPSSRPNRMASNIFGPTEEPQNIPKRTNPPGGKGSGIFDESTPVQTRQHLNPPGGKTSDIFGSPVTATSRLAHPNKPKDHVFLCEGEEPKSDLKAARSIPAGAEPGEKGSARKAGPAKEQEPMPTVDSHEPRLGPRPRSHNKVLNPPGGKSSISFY
Sequence of UniProt Q8WUM4 (Q8WUM4 whole entry): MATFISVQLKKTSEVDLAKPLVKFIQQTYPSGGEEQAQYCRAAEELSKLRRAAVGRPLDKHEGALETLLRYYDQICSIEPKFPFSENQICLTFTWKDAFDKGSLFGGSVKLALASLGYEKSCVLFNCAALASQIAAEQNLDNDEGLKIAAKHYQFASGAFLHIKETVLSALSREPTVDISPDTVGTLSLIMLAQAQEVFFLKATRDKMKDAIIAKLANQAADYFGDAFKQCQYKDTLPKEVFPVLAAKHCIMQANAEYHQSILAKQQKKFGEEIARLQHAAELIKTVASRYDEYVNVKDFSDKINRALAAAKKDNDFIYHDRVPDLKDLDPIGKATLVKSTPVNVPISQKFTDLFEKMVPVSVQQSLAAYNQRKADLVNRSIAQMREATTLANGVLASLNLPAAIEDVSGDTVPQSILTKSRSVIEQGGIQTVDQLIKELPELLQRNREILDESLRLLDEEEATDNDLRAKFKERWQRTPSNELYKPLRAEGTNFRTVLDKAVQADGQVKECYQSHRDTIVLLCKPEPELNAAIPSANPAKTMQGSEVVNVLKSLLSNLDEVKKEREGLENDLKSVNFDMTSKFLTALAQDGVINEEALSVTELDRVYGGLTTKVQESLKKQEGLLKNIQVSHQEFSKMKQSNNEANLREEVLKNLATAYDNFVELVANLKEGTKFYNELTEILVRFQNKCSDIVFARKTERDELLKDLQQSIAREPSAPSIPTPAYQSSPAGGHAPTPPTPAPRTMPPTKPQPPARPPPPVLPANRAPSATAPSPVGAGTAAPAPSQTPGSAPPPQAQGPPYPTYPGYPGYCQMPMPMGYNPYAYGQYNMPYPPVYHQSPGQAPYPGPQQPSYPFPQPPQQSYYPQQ
Sequence of UniProt Q9P0L0 (Q9P0L0 whole entry): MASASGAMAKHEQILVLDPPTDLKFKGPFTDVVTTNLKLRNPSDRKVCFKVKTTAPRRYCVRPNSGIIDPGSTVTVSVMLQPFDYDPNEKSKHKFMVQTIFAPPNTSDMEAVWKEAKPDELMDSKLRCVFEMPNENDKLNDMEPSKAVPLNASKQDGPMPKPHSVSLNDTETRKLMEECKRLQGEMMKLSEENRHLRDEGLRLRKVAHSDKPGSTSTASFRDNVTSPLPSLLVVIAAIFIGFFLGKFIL

The targets below were run with C#CCNC(=O)CCSSCCC(=O)NCCc1ccc(C=O)c(C=O)c1 (assay: lysine labeling ratio R10:1 (500 µM / 50 µM probe), SILAC-ABPP in living cells; higher = lower intrinsic lysine reactivity toward the probe, active = 2 or less). Details: HeLa; probe concentrations 500 vs 50 µM.
Procedure, shortened: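 The two probe levels, 50 µM and 500 µM, of an alkyne-tagged, disulfide-linked lysine probe were applied to living light and heavy SILAC HeLa cells in PBS at room temperature, and the labels were run in both forward and reverse orientation. Mixed lysates underwent biotin-azide click chemistry, trypsin digestion, neutravidin capture, DTT release and alkylation before LC-MS/MS on a TIMS-TOF Pro. R is the filtered median high-probe/low-probe MS1 peptide ratio for each lysine, summarised as the median over forward and reverse replicates. Nothing above 20 is reported; such values are set to 20.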
UniProt P02533 (lysine site: K328) was tested, and the “lysine labeling ratio R10:1” value was 11.3.
In the case of “MYH9 (lysine site: K1389) (UniProt P35579)”, the “lysine labeling ratio R10:1” value is reported as 2.38.
With “CD82 (lysine site: K114) (UniProt P27701)” the “lysine labeling ratio R10:1” value was 0.977 (active).
“HSPA8 (lysine site: K257) (UniProt P11142)” was tested, and the “lysine labeling ratio R10:1” value was 3.1.
“FAT4 (lysine site: K3828) (UniProt Q6V0I7)” was tested, and the “lysine labeling ratio R10:1” value was 5.8.
With “FASN (lysine site: K673) (UniProt P49327)” the “lysine labeling ratio R10:1” value was 2.24.
In the case of “ACIN1 (lysine site: K81) (UniProt Q9UKV3)”, the “lysine labeling ratio R10:1” value is reported as 3.67.
With “EGFR (lysine site: K294) (UniProt P00533)” the “lysine labeling ratio R10:1” value was 3.59.
UniProt P68371 (lysine site: K58) was tested, and the “lysine labeling ratio R10:1” value was 2.53.
“SLC25A13 (lysine site: K408) (UniProt Q9UJS0)” was tested, and the “lysine labeling ratio R10:1” value was 2.67.
With “RDX (lysine site: K165) (UniProt P35241)” the “lysine labeling ratio R10:1” value was 2 (active).
With “COL5A1 (lysine site: K164) (UniProt P20908)” the “lysine labeling ratio R10:1” value was 3.25.
In the case of “MAP4 (lysine site: K933) (UniProt P27816)”, the “lysine labeling ratio R10:1” value is reported as 1.9 (active).
“LMO7 (lysine site: K1496) (UniProt Q8WWI1)” was tested, and the “lysine labeling ratio R10:1” value was 2.11.
“CTNNA1 (lysine site: K199) (UniProt P35221)” was tested, and the “lysine labeling ratio R10:1” value was 1.43 (active).
In the case of “GAPDH (lysine site: K227) (UniProt P04406)”, the “lysine labeling ratio R10:1” value is reported as 1.76 (active).
With “TGFBR3 (lysine site: K314) (UniProt Q03167)” the “lysine labeling ratio R10:1” value was 1.51 (active).
In the case of “RPL5 (lysine site: K27) (UniProt P46777)”, the “lysine labeling ratio R10:1” value is reported as 1.97 (active).
For “CCT3 (lysine site: K381) (UniProt P49368)”, the “lysine labeling ratio R10:1” value was 2.81.
In the case of “PDCD6IP (lysine site: K486) (UniProt Q8WUM4)”, the “lysine labeling ratio R10:1” value is reported as 0.775 (active).
For “KRT18 (lysine site: K187) (UniProt P05783)”, the “lysine labeling ratio R10:1” value was 3.47.
For “NUMA1 (lysine site: K751) (UniProt Q14980)”, the “lysine labeling ratio R10:1” value was 2.82.
With “CLTC (lysine site: K637) (UniProt Q00610)” the “lysine labeling ratio R10:1” value was 2.63.
For “FAM120A (lysine site: K673) (UniProt Q9NZB2)”, the “lysine labeling ratio R10:1” value was 1.15 (active).
“HSPA8 (lysine site: K512) (UniProt P11142)” was tested, and the “lysine labeling ratio R10:1” value was 7.92.
With UniProt O95980 (lysine site: K230) the “lysine labeling ratio R10:1” value was 1.91 (active).
In the case of “HSPA5 (lysine site: K353) (UniProt P11021)”, the “lysine labeling ratio R10:1” value is reported as 3.4.
With “CLTC (lysine site: K389) (UniProt Q00610)” the “lysine labeling ratio R10:1” value was 5.78.
With UniProt P62888 (lysine site: K44) the “lysine labeling ratio R10:1” value was 2.17.
For “LRP1 (lysine site: K3803) (UniProt Q07954)”, the “lysine labeling ratio R10:1” value was 3.09.
For “JPT2 (lysine site: K67) (UniProt Q9H910)”, the “lysine labeling ratio R10:1” value was 4.42.
“CD47 (lysine site: K130) (UniProt Q08722)” was tested, and the “lysine labeling ratio R10:1” value was 3.14.
“VAPA (lysine site: K180) (UniProt Q9P0L0)” was tested, and the “lysine labeling ratio R10:1” value was 1.96 (active).
In the case of UniProt P14618 (lysine site: K66), the “lysine labeling ratio R10:1” value is reported as 1.62 (active).
In the case of “CD109 (lysine site: K1291) (UniProt Q6YHK3)”, the “lysine labeling ratio R10:1” value is reported as 2.41.
For “CD109 (lysine site: K491) (UniProt Q6YHK3)”, the “lysine labeling ratio R10:1” value was 2.99.
With “ADAM9 (lysine site: K290) (UniProt Q13443)” the “lysine labeling ratio R10:1” value was 2.64.
For “ITGB5 (lysine site: K72) (UniProt P18084)”, the “lysine labeling ratio R10:1” value was 2.3.
“KIRREL (lysine site: K67) (UniProt Q96J84)” was tested, and the “lysine labeling ratio R10:1” value was 0.92 (active).
In the case of “CCT8 (lysine site: K20) (UniProt P50990)”, the “lysine labeling ratio R10:1” value is reported as 2.11.
